The source of these data is PubChem BioAssay (EPA / NIEHS).

By AC50 is commonly meant the concentration giving half of the maximal activity seen.

A short description of experiment [1]: ATG_NFI_CIS: Attagene CIS-FACTORIAL HepG2 Assay for human Nuclear Factor I (NFI) (AID 2282989). Conditions: HepG2 cis-regulatory reporter, NFI response element transcription; actives raise or lower the signal. In a few lines: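 Reporter transcripts were measured by RT-PCR with fluorescent primer extension and capillary electrophoresis 24 h post-treatment. HepG2 cells carried transiently transfected cis-regulated reporter constructs reporting endogenous factor activity; gain or loss fitted against DMSO baseline.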

Experiment [2] concerns the target Myc proto-oncogene protein (Homo sapiens) (UniProt P01106). In words: ATG_Myc_CIS: Attagene CIS-FACTORIAL HepG2 Assay for human Myelocytomatosis (Myc) Proto-Oncogene Transcription Factor (AID 2282990). The note with it: HepG2, Attagene cis-reporter transcription factor activity; actives raise or lower the signal. The method in brief:
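HepG2 cells transiently transfected with multiple cis-promoter-driven reporter transcription units, so endogenous TF activity is read. After 24 h compound exposure, reporter mRNA was quantified by RT-PCR, 6-FAM labelling, HpaI digestion and capillary electrophoresis; bidirectional fit versus DMSO.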

A short description of experiment [3]: ATG_NF_kB_CIS: Attagene CIS-FACTORIAL HepG2 Assay for human Nuclear Factor Kappa B (NF-kB) (AID 2282991). The note with it: HepG2 Attagene cis-factorial NF-kB reporter mRNA; actives raise or lower the signal. In a few lines:
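Read-out: reporter transcript levels quantified by RT-PCR plus capillary electrophoresis of 6-FAM-labelled, HpaI-cut fragments. Transfected HepG2 cells, 24 h compound exposure, endogenous NF-kB-driven cis element; gain or loss scored versus DMSO.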

A short description of experiment [4]: ATG_NRF2_ARE_CIS: Attagene CIS-FACTORIAL HepG2 Assay for human Nuclear Factor Erythroid 2 Related Factor 2 (NFR2) response to Antioxidant Response Elements (ARE) (AID 2282992). Conditions: HepG2 Attagene ARE/NRF2 reporter, transcription factor activity; actives raise or lower the signal. In a few lines:
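Endogenous transcription factor activity read out as reporter transcript levels (RT-PCR plus capillary electrophoresis, fluorescence) in transiently transfected HepG2 cells. Measured at 24 h after dosing; gain or loss of signal fitted versus DMSO.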

Experiment [5] is described as follows: ATG_Oct_MLP_CIS: Attagene CIS-FACTORIAL HepG2 Assay for human Octamer-Binding Transcription Factor (Oct) (AID 2282993). Conditions: HepG2 Attagene cis-factorial Oct reporter, mRNA; actives raise or lower the signal. In a few lines: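 Readout is reporter transcript level from RT-PCR with fluorescent primer extension and capillary electrophoresis, fitted in both directions against DMSO. Transfected HepG2 reporter units report endogenous factor activity after 24 h dosing.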

The target of experiment [6] is Cellular tumor antigen p53 (Homo sapiens) (UniProt P04637). Put plainly: ATG_p53_CIS: Attagene CIS-FACTORIAL HepG2 Assay for human p53 Transcription Factor (AID 2282994). Conditions: HepG2 p53 cis-element reporter, Attagene mRNA; actives raise or lower the signal. The method in brief:
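Endogenous p53 activity read in transiently transfected HepG2 from a cis-element-driven reporter transcript after 24 h exposure. RNA reverse-transcribed, PCR-amplified, fluorescently labelled and sized by capillary electrophoresis; gain or loss fitted against DMSO baseline.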

Experiment [7] is described as follows: BSK_3C_TissueFactor: BioMAP Diversity Plus: 3C Assay for Tissue Factor Biomarker Activity (AID 2282997). Conditions: BioMAP 3C HUVEC, tissue factor biomarker readout; actives raise or lower the signal. In a few lines: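 After a 24 h chemical exposure of primary human umbilical vein endothelial cells, Tissue Factor levels were quantified by ELISA.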
Experiment [8] in a line: BSK_3C_uPAR: BioMAP Diversity Plus: 3C Assay for Urokinase-type plasminogen activator receptor (uPAR) Biomarker Activity (AID 2282998). Conditions: BioMAP 3C HUVEC, uPAR biomarker ELISA; actives raise or lower the signal. The method in brief: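 Cell-surface uPAR on HUVEC (3C system) read by ELISA at 24 h post-treatment, with DMSO as baseline and fitting in both directions. Parallel cultures stained with SRB to flag overt cytotoxicity.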
A general note: An ELISA detects its analyte on a solid surface through an enzyme-linked reagent.

Experiment [9] is described as follows: BSK_3C_VCAM1: BioMAP Diversity Plus: 3C Assay for Vascular cell adhesion molecule 1 (VCAM1) Biomarker Activity (AID 2282999). Conditions: BioMAP 3C HUVEC, VCAM1 ELISA, cytokine-stimulated; actives raise or lower the signal. In a few lines: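 Vascular primary endothelium (human umbilical vein) was exposed to chemicals and assayed 24 h later. VCAM-1 levels came from ELISA, with DMSO serving as baseline for bidirectional fitting.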

Experiment [10] can be described thus: BSK_4H_Eotaxin3: BioMAP Diversity Plus: 4H Assay for Eotaxin 3 Biomarker Activity (AID 2283000).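 Note: CCL26 protein level quantified by ELISA in parallel with SRB cytotoxicity check.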 The note with it: primary human endothelial cells (HUVEC); actives raise or lower the signal. The method in brief:
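Chemicals were added to human umbilical vein endothelium cultures, and Eotaxin-3 was quantified by ELISA at 24 h. Values were derived by bidirectional fitting with DMSO serving as negative control and activity baseline.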

The target in experiment [11] is human Peroxisome Proliferator-activated Receptor delta (PPARd), PPARD (gene 5467) (UniProt Q03181). In words: ATG_PPARd_TRANS: Attagene TRANS-FACTORIAL HepG2 Assay for human Peroxisome Proliferator-activated Receptor delta (PPARd) (AID 2283002; active = hit-call score of the fitted dose curve at least 0.9, where 1 is the maximum). In a few lines:
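HepG2 cells transiently transfected with multiplexed GAL4-UAS reporter units and exogenous chimeric NR-Gal4 proteins; 24 h compound exposure. Reporter mRNA measured by RT-PCR, 6-FAM labelling, HpaI digestion and capillary electrophoresis; gain of signal versus DMSO.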

Read-out in experiment [12]: Intercellular Adhesion Molecule 1 (ICAM1), ICAM1 (gene 3383)
Put plainly: BSK_3C_ICAM1: BioMAP Diversity Plus: 3C Assay for Intercellular Adhesion Molecule 1 (ICAM1) Biomarker Activity (AID 2283003). Conditions: primary human endothelial cells (HUVEC); actives raise or lower the signal. The method in brief:
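Chemicals are dosed onto primary human umbilical vein endothelium (3C system). After 24 h, ICAM-1 is measured by ELISA, and responses are fitted bidirectionally relative to DMSO.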

Experiment [13] can be described thus: BSK_3C_Proliferation: Cell Proliferation Assessment in the BioMAP Diversity Plus: 3C Assay (AID 2283006).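 For AC50: potency may reflect either rise or fall in cell number versus DMSO.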 The note with it: primary human endothelial cells (HUVEC). In a few lines:
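Cells (human umbilical vein endothelial, sub-confluent) receive test chemical; after 48 h they are fixed in 10% trichloroacetic acid, stained with 0.1% SRB and read at 560 nm. Activity is referenced to DMSO, fitting increases and decreases.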

The target of experiment [14] is Peroxisome proliferator-activated receptor gamma (Homo sapiens) (UniProt P37231). Put plainly: ATG_PPARg_TRANS: Attagene TRANS-FACTORIAL HepG2 Assay for human Peroxisome Proliferator-activated Receptor-gamma (PPARg) (AID 2283007; active = hit-call score of the fitted dose curve at least 0.9, where 1 is the maximum). In a few lines: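 Read-out: reporter mRNA induction, detected by fluorescence after RT-PCR and capillary electrophoresis. Transiently transfected human HepG2 liver cells carrying a chimeric NR-Gal4 construct were dosed for 24 h; activity was fitted upward relative to DMSO.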

Experiment [15] addresses Nuclear receptor subfamily 1 group I member 2 (Homo sapiens) (UniProt O75469). In words: ATG_PXR_TRANS: Attagene TRANS-FACTORIAL HepG2 Assay for human Pregnane X Receptor (PXR) (AID 2283008; active = hit-call score of the fitted dose curve at least 0.9, where 1 is the maximum). The method in brief:
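Transactivation by exogenous PXR–GAL4 fusion measured as reporter transcript induction after 24 h compound treatment of transfected human HepG2 cells. Read-out via RT-PCR and capillary electrophoresis of labelled fragments, fitted upward relative to DMSO.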

In experiment [16] the target is human RAR-related Orphan Receptor beta (RORb), RORB (gene 6096) (UniProt Q92753). In words: ATG_RORb_TRANS: Attagene TRANS-FACTORIAL HepG2 Assay for human RAR-related Orphan Receptor beta (RORb) (AID 2283010; active = hit-call score of the fitted dose curve at least 0.9, where 1 is the maximum). The method in brief: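 Transfect HepG2 with multiple GAL4-UAS reporter transcription units; dose chemicals for 24 h; isolate RNA, reverse-transcribe and PCR-amplify reporter sequences; label, digest and resolve fragments by capillary electrophoresis; fit increases relative to DMSO.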

In experiment [17] the target is human Peroxisome Proliferator-activated Receptor alpha (PPARa), PPARA (gene 5465) (UniProt Q07869). Put plainly: ATG_PPARa_TRANS: Attagene TRANS-FACTORIAL HepG2 Assay for human Peroxisome Proliferator-activated Receptor alpha (PPARa) (AID 2283001; active = hit-call score of the fitted dose curve at least 0.9, where 1 is the maximum). In a few lines:
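Cells (HepG2) are transfected with multiple reporter transcription units, exposed to chemical for 24 h, then total RNA is reverse-transcribed and amplified. Labelled products are quantified by capillary electrophoresis; induction is referenced to DMSO.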

The target in experiment [18] is human Retinoic Acid Receptor gamma (RARg), RARG (gene 5916) (UniProt P13631). Put plainly: ATG_RARg_TRANS: Attagene TRANS-FACTORIAL HepG2 Assay for human Retinoic Acid Receptor gamma (RARg) (AID 2283009; active = hit-call score of the fitted dose curve at least 0.9, where 1 is the maximum). The method in brief: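 TRANS format measured activity of exogenous NR-GAL4 fusion (RARg) in transfected HepG2 liver cells after 24 h dosing. Induced reporter RNA was detected by RT-PCR/capillary electrophoresis fluorescence, analysed in the positive direction against DMSO.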

The target in experiment [19] is human Retinoic Acid Receptor beta (RARb), RARB (gene 5915) (UniProt P10826). Put plainly: ATG_RARb_TRANS: Attagene TRANS-FACTORIAL HepG2 Assay for human Retinoic Acid Receptor beta (AID 2283004; active = hit-call score of the fitted dose curve at least 0.9, where 1 is the maximum). In a few lines:
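Transient transfection of HepG2 with multiple reporter units → chemical dosing, 24 h → total RNA isolation → RT with oligo(dT) → reporter-specific PCR, 6-FAM primer extension, HpaI digest → capillary electrophoresis. Positive direction vs DMSO control.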

The target in experiment [20] is Retinoic acid receptor alpha (Homo sapiens) (UniProt P10276). In words: ATG_RARa_TRANS: Attagene TRANS-FACTORIAL HepG2 Assay for human Retinoic Acid Receptor alpha (RARa) (AID 2283005; active = hit-call score of the fitted dose curve at least 0.9, where 1 is the maximum). The method in brief: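 HepG2 cells transiently transfected with multiple reporter units expressing chimeric RARα-GAL4 fusion, with GAL4-UAS-driven reporters. After 24 h compound exposure, reporter mRNA induction quantified by RT-PCR and capillary electrophoresis with fluorescent labeling; gain-of-signal fitted relative to DMSO control.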

Each structure is given as a SMILES string. Results filed as inconclusive are left out. Activity calls are given as the source filed them. Rule for the calls, unless noted: active = hit-call score of the fitted dose curve at least 0.9, where 1 is the maximum; inactive = score below 0.9.

Nuclear receptor subfamily 1 group I member 2 (Homo sapiens), sequence (O75469 whole entry, looked up, the tested form may be a part): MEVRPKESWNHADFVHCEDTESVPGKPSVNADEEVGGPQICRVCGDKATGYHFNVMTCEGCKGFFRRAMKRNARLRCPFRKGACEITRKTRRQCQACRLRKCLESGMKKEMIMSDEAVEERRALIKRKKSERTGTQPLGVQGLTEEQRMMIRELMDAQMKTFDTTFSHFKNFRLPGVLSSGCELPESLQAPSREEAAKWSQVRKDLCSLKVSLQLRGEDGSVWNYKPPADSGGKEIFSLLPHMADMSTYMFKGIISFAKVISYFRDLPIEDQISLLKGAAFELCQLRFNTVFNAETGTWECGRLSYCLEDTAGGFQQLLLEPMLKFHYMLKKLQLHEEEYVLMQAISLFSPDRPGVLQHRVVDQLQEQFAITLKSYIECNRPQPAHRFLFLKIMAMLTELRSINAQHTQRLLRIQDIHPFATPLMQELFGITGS
Cellular tumor antigen p53 (Homo sapiens), sequence (P04637 whole entry, looked up): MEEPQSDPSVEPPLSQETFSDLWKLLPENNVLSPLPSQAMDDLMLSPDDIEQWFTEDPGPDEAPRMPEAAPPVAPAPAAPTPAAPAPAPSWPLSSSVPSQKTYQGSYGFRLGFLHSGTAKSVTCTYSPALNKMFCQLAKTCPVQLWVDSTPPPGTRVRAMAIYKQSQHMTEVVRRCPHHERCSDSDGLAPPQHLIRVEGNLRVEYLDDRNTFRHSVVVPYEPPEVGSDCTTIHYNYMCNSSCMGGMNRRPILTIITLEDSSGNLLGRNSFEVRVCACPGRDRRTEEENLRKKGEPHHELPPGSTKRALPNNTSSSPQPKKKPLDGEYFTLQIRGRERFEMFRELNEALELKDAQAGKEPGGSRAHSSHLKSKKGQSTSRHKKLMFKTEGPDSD
Myc proto-oncogene protein (Homo sapiens), sequence (P01106 whole entry, looked up): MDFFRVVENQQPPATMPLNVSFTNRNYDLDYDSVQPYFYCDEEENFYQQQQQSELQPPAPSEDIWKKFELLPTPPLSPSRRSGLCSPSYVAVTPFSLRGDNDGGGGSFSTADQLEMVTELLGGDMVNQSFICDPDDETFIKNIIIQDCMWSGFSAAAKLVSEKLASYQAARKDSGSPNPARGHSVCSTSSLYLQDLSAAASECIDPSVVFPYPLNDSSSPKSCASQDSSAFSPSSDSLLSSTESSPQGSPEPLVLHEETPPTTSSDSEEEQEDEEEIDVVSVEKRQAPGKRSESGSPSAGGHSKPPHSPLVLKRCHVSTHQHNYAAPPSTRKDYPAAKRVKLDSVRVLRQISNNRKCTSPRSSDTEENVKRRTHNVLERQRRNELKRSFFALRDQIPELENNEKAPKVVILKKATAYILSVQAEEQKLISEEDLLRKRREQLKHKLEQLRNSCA
human Peroxisome Proliferator-activated Receptor delta (PPARd), PPARD (gene 5467), sequence (Q03181 whole entry, looked up, the tested form may be a part): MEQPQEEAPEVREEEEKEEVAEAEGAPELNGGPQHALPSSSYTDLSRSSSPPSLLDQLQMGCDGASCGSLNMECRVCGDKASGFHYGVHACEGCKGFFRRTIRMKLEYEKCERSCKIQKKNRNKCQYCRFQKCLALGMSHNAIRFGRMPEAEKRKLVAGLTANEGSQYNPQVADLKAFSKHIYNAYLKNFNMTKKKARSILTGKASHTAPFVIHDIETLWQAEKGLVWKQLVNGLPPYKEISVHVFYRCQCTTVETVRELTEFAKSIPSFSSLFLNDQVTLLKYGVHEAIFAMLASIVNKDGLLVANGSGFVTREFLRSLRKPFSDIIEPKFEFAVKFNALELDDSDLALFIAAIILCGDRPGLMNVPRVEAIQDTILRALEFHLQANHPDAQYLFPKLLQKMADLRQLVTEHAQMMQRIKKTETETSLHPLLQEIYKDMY
Peroxisome proliferator-activated receptor gamma (Homo sapiens), sequence (P37231 whole entry, looked up, the tested form may be a part): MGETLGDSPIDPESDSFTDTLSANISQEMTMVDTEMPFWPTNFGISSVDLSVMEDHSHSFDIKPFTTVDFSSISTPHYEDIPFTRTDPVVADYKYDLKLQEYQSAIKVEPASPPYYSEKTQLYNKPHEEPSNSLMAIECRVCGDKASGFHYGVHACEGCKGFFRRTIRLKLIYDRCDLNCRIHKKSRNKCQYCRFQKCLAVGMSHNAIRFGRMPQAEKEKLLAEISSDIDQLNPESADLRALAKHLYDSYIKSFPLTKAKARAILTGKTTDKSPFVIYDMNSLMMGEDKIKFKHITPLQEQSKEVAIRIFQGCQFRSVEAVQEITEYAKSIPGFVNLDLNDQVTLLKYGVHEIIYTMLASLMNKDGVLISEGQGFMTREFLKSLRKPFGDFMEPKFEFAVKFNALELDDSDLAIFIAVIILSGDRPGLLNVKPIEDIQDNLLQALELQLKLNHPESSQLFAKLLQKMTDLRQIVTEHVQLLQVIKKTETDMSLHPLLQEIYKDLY
human Retinoic Acid Receptor beta (RARb), RARB (gene 5915), sequence (P10826 whole entry, looked up): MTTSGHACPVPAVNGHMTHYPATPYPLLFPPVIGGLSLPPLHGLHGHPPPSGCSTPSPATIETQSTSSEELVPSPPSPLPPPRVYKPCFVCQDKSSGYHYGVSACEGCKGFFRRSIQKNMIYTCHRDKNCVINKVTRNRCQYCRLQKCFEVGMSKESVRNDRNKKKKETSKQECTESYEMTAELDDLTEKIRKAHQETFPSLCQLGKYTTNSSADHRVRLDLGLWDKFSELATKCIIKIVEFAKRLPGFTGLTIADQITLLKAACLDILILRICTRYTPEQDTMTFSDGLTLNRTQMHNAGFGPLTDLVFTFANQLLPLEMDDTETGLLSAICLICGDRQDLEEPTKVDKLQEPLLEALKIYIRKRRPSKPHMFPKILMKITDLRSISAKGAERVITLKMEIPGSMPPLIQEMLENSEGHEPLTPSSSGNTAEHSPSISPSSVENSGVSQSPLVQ
human RAR-related Orphan Receptor beta (RORb), RORB (gene 6096), sequence (Q92753 whole entry, looked up, the tested form may be a part): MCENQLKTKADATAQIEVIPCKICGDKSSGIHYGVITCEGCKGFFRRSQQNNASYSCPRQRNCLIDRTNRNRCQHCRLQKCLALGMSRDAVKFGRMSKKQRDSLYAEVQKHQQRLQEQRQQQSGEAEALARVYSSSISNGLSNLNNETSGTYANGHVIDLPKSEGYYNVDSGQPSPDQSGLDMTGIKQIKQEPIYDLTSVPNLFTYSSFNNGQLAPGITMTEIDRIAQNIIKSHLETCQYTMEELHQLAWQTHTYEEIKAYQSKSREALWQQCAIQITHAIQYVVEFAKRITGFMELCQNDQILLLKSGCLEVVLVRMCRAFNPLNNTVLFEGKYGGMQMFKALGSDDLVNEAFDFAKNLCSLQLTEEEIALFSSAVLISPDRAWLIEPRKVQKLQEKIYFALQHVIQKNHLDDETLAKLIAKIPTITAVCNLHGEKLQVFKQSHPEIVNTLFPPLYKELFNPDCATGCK
human Peroxisome Proliferator-activated Receptor alpha (PPARa), PPARA (gene 5465), sequence (Q07869 whole entry, looked up): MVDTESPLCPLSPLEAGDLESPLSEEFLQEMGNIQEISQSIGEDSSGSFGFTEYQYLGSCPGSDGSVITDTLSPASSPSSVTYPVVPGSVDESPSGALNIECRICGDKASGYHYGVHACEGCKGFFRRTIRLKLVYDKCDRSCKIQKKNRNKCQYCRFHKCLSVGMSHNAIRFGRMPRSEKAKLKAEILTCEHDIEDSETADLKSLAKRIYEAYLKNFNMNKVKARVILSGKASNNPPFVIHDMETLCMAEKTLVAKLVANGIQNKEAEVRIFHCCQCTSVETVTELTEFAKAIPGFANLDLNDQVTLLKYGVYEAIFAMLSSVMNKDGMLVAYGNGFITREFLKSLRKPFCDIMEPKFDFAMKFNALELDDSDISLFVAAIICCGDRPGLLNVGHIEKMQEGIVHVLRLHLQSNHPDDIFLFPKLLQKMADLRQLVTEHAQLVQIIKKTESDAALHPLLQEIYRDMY
Retinoic acid receptor alpha (Homo sapiens), sequence (P10276 whole entry, looked up, the tested form may be a part): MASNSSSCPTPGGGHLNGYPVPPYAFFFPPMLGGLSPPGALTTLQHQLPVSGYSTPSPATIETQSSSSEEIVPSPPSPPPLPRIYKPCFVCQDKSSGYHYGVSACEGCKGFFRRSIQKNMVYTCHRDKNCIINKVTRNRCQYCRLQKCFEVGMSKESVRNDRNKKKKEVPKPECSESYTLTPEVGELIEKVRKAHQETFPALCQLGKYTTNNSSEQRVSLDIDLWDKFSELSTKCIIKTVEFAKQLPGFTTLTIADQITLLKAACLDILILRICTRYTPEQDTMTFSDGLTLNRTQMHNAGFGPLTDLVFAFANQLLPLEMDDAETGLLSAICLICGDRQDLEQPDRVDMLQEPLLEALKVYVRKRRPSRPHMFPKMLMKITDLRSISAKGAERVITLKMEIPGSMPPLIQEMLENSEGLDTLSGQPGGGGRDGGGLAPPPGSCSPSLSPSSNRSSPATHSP
human Retinoic Acid Receptor gamma (RARg), RARG (gene 5916), sequence (P13631 whole entry, looked up, the tested form may be a part): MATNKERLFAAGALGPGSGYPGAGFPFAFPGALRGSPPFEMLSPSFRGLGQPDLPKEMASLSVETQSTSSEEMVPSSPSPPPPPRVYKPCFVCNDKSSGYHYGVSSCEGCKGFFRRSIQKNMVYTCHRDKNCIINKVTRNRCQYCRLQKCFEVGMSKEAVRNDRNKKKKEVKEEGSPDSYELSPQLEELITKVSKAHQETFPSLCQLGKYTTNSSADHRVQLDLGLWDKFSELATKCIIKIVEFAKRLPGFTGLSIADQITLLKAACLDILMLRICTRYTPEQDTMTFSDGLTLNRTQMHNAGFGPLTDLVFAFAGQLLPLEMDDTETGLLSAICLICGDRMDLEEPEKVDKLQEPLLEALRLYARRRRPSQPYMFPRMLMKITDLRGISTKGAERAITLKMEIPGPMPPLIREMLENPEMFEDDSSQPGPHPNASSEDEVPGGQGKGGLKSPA

Regarding `C[Si]1(C)O[Si](C)(C)O[Si](C)(C)O[Si](C)(C)O1`, the molecule was called inactive in experiment [1], in [2], in experiment [3], in experiment [4], in experiment [5] and in experiment [6]. The outcome in experiment [7], in experiment [8], in experiment [9], in experiment [10], in experiment [11] and in experiment [12] was inactive. Moreover, the result in experiment [13], in experiment [14], in experiment [15] and in experiment [16] was inactive.
Consider `Cc1cccc(C)c1O`, for which the molecule was called inactive in experiment [1], in experiment [2], in [3], in experiment [4], in experiment [5] and in [6]. Besides, the result in experiment [8], in [9], in experiment [10], in experiment [17], in experiment [12] and in experiment [13] was inactive. In addition, the call in experiment [15] and in experiment [18] was inactive.
As for `Cc1cccc(Nc2cc(Cl)nc(SCC(=O)O)n2)c1C`, the result in experiment [1], in experiment [2], in [3], in [4], in experiment [5] and in experiment [6] was inactive. Moreover, the result in experiment [7], in experiment [8], in [9], in [10], in experiment [12] and in [19] was inactive. The outcome in [13] was inactive. Further, the half-maximal activity concentration (AC50) in [15] is 21 µM (active).
`Nc1ccccc1N`: the half-maximal activity concentration (AC50) is 46.1 µM (active) in [1]; 9.26 µM (active) in experiment [4]; 29 µM (active) in [5]; 32.4 µM (active) in experiment [6]; 4.58 µM (active) in experiment [8]; 11 µM (active) in experiment [9]. In experiment [13], the AC50 was 9.14 µM (active). Further, the molecule was called inactive in experiment [2], in [3], in [10], in [11], in experiment [12] and in [19]. In addition, the molecule was called inactive in experiment [20], in experiment [14], in [15] and in experiment [16].
